This note sets out measurements from PubChem BioAssay (NCI).

About 83,000 compounds went through this panel and 20% of them were active in at least one assay; those are over-represented in the sample as a whole.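 Testing used 96-well plates and a 48-hour single-concentration exposure. Example: -40 means 40% of the starting cells died.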 Unmarked numbers belong to inactive results. Activity calls are given as the source filed them.

For the experiment, the system named is SR leukemia. Nature of the experiment: NCI-60 one-dose screen, 48 h (100 = growth as untreated, 0 = no growth, -100 = all killed). The conditions noted are these: 10 µM unless noted. On the procedure: Growth inhibition of the SR human tumor cell line is measured as a screen for anti-cancer activity. Cells are grown in 96 well plates and exposed to the test compound for 48 hours. Compounds are tested at a single concentration, which is 10^-5 M for most compounds. The reported endpoint is percent growth (GI% or GIPRCNT), where numbers from 0 - 100% represent growth inhibition, and numbers from -100% - 0 represent cell death. For example, a value of 40 represents 60% growth inhibition. A value of 0 means no net growth occurred over the course of the experiment. A value of -40 indicates 40% of cells at the beginning of the experiment died by the end of the experiment. A value of -100 means all cells are dead at the end of the experiment.
NCI-60 Human Tumor Cell Lines Screen was performed using the standard one-dose NCI protocol, which is described in more detail at https://dtp.cancer.gov/discovery_development/nci-60/default.htm.
Compounds with GIPRCNT values below 10 were considered active. Activity score was based on GIPRCNT using the following formula: […]
Score is 0 for GIPRCNT values of 100 or above, 50 for GIPRCNT values of 0, and 100 for GIPRCNT values of -100.
In the case of `CN(C)c1ccc(/C=N/Nc2nc(N/N=C/c3ccc(N(C)C)cc3)nc(N3CCOCC3)n2)cc1`, the growth is -13.1% (active). To `CC1OC(O[C@@H]2[C@H](O)C(CO)OC(O[C@H]3COC(O[C@H]4CC[C@]5(C)[C@H]6CC[C@]78OC[C@@]9(CC[C@](C)(C=O)C[C@H]97)C(=O)C[C@@]8(C)[C@]6(C)CC[C@H]5C4(C)C)[C@@H](O)[C@@H]3O)[C@H]2OC2OC[C@@H](O)[C@@H](O)[C@@H]2O)[C@@H](O)[C@@H](O)[C@H]1O` (stereo not given in full) belongs 8.86% (active); to `C#C[C@]1(O)CC[C@H]2[C@@H]3CC=C4c5sc(Nc6cc(OC)ccc6OC)nc5CC[C@]4(C)[C@H]3CC[C@@]21C`, 3.13% (active). The result for `C#CCOc1ccc(/C=N/Nc2nc(-c3cc(Cl)ccc3Cl)cs2)cc1` reads 87.8%; that for `CCNC(=O)Oc1ccc(/C(=C(/C)c2ccccc2)c2ccc(OCCN3CCCC3)cc2)cc1`, 32.3%; that for `O=c1[nH]c2cc(Cl)ccc2n1C1CCN(c2ccc3nnc(Cl)n3n2)CC1`, 81.8%. To `O=C(Nc1cccc(-c2nc(-c3ccc(NC(=O)c4cccs4)cc3Cl)no2)c1)Nc1ccc(NC(=O)C2CC2)c(C(F)(F)F)c1` belongs -25.9% (active); to `CC(=O)Nc1ccc(NC(=O)Nc2cccc(-c3nc(-c4ccc(NC(=O)c5cccs5)cc4Cl)no3)c2)cc1C(F)(F)F`, -7.39% (active); to `Oc1ccc(CSc2nnc(-c3ccc(Oc4ccccc4)cc3)o2)c2cccnc12`, 32.2%. `O=C1c2c(c3c4cccnc4[nH]c3c3ccc4ccccc4c23)C(=O)N1CCN1CCOCC1`: the growth was 21.8%. The result for `C=CCn1c(SCC(=O)Nc2cccc(C(=O)/C=C/c3ccc(Cl)cc3)c2)nc2ccccc2c1=O` reads 21%; that for `CCN1C/C(=N\S(=O)(=O)c2ccccc2)N(CC)C1=S`, 101%; that for `CCOC(=O)c1c(NCC(=O)Nc2ccc(Br)cc2)sc2c1CCCC2`, 43.8%.

On to `O=C(/C=C1\C=CN(CCCCCCF)c2ccccc21)n1ccc2ccccc21`, for which the growth was 85.8%.

In the case of `O=C1Nc2ccc(Cl)cc2/C1=C/c1ccc(OCc2ccc(F)cc2)cc1`, the growth is 101%. To `CN1C(=O)/C(=C/C=C/c2ccco2)SC1=S` belongs 79.6%; to `CNC(=O)c1cc(Oc2ccc3nc(NC(=O)c4ccc(CN5CCN(C)CC5)c(C(F)(F)F)c4)sc3c2)ccn1`, -4.18% (active); to `COc1ccc(-c2nc3cc(Cl)c(Cl)cc3n2CC(=O)N=Nc2c(O)[nH]c3ccc(Br)cc23)cc1`, 36.4%. In the case of `CN1CCN(c2ccc(C(=O)/C=C/c3ccc(Cl)c(C(F)(F)F)c3)cc2)CC1`, the growth was 2.99% (active).

Consider `CNC(=O)c1c(NC(=O)c2ccc(F)cc2F)sc2c1CCC(=O)C2`, for which the growth is 1.58% (active). The result for `O=C1NC(=O)c2c1c1c3ccccc3ccc1c1[nH]c3ccccc3c21` reads -9.49% (active); that for `Cc1nn(-c2ccccc2)c2nc(CCl)[nH]c(=O)c12`, 39.8%. In the case of `CC[C@@](C)(NC(=O)C(C)(C)NC(=O)[C@@H](NC(=O)[C@@H]1CCCN1C(=O)C(C)(C)NC(=O)[C@H](CC(C)C)NC(=O)CNC(=O)C(C)(C)NC(=O)[C@@H](NC(=O)C(C)(C)NC(=O)[C@H](CCC(N)=O)NC(=O)[C@H](C)NC(=O)C(C)(C)NC(=O)[C@H](C)NC(=O)C(C)(C)NC(=O)[C@H](C)NC(=O)C(C)(C)NC(C)=O)C(C)C)C(C)C)C(=O)N[C@@H](CCC(N)=O)C(=O)N[C@@H](CCC(N)=O)C(=O)N[C@H](CO)CC1CCCCC1`, the growth is 27.7% [5 µM]. The result for `O=C1CC2(CCOCC2)Oc2ncccc21` reads 15%; that for `COc1cc(/C=N/n2cnc3oc(-c4ccccc4)cc3c2=N)cc(CN2CCCCC2)c1O`, 28.9%. The result for `CC(=O)Nc1nc2c(s1)C1=CC[C@H]3[C@@H]4CC[C@H](C(C)=O)[C@@]4(C)CC[C@@H]3[C@@]1(C)CC2` reads 59.4%. The result for `CS(=O)c1nccc(-c2c(-c3ccc(F)c(OCc4ccccc4)c3)nc3sccn23)n1` (stereo not given) reads -1.23% (active). As to `CCC(CC)N1C(=O)/C(=c2\sc3n(c2=O)C2C(NN=3)N(CC)C(=O)N2CC)c2ccccc21` (stereo not given), the growth was 5.6% (active). The result for `C/C(=N\NC(=O)CSc1nc2sc3c(c2c(=O)n1-c1ccccc1)CCC(C)C3)c1ccc(Cl)cc1` (stereo not given) reads 6.22% (active); that for `COc1ccc(N2CCN(C(=O)CSc3ccc(-c4nc5cc(C)c(C)cc5[nH]4)cn3)CC2)cc1`, 43.6%. Regarding `C/C(=C(/c1ccc(O)cc1)c1ccc(OCCN2CCCCCC2)cc1)c1ccccc1`, the growth was -24% (active). To `Clc1ccc(-c2nc3ccc(/C(=N\N=C\c4ccccc4)c4ccccc4)cc3[nH]2)cc1` belongs 72.9%; to `CCN1C(=O)N(CC)C2SC(N/N=C/C=C/c3ccccc3OC)=NC21` (stereo not given), 27.5%; to `C/C=C/[C@@H]1C=C[C@@H]2C[C@H](C)CC[C@H]2[C@]1(C)/C(O)=C1/C(=O)[C@H](CO)N(C)C1=O`, 59.2%. With `NCCN1CCN(c2nc(-c3ccccc3)nc3nc(-c4ccccc4)oc23)CC1`, the growth was 20.7%. In the case of `COc1ccc(-c2cc(-c3ccc(Cl)cc3)nc3nc(N)nn23)cc1`, the growth is 93.6%. To `O=C(CN1C(=O)CSC1=O)Nc1ccc(C(=O)/C=C/c2cc3ccccc3nc2Cl)cc1` belongs 36.7%. To `Cn1nc(Nc2ccccc2)c(C(=O)NN)c1N` belongs 107%. The result for `Brc1cccc(/C=N/Nc2nc(N/N=C/c3cccc(Br)c3)nc(N3CCOCC3)n2)c1` reads 7.93% (active); that for `Oc1ccc(CSc2nnc(-c3ccncc3)n2-c2ccccc2)c2cccnc12`, 35.6%.
